Test results from PubChem BioAssay (NCI).
The panel holds about 83,000 compounds, 20% with a hit somewhere; the sample as a whole holds those more often.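 48-hour exposure, single concentration, 96-well plates; percent growth endpoint where 0 means no net growth. Active: below 10.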 A number with no mark means an inactive call. Activity calls are given as the source filed them.

tested on: OVCAR-8 ovarian; assay: NCI-60 one-dose screen, 48 h (100 = growth as untreated, 0 = no growth, -100 = all killed); details: 10 µM unless noted
Method: Growth inhibition of the OVCAR-8 human tumor cell line is measured as a screen for anti-cancer activity. Cells are grown in 96 well plates and exposed to the test compound for 48 hours. Compounds are tested at a single concentration, which is 10^-5 M for most compounds. The reported endpoint is percent growth (GI% or GIPRCNT), where numbers from 0 - 100% represent growth inhibition, and numbers from -100% - 0 represent cell death. For example, a value of 40 represents 60% growth inhibition. A value of 0 means no net growth occurred over the course of the experiment. A value of -40 indicates 40% of cells at the beginning of the experiment died by the end of the experiment. A value of -100 means all cells are dead at the end of the experiment.
NCI-60 Human Tumor Cell Lines Screen was performed using the standard one-dose NCI protocol, which is described in more detail at https://dtp.cancer.gov/discovery_development/nci-60/default.htm.
Compounds with GIPRCNT values below 10 were considered active. Activity score was based on GIPRCNT using the following formula: […]
Score is 0 for GIPRCNT values of 100 or above, 50 for GIPRCNT values of 0, and 100 for GIPRCNT values of -100.

| SMILES | growth |
| --- | --- |
| CC(C)N(Cc1ccccc1)c1c(Cl)ssc1=O | 86.7% |
| CC[C@H]1CN2CCc3cc(OC)c(OC)cc3C2C[C@@H]1CC1NCCc2cc(OC)c(OC)cc21 (stereo not given in full) | -20.6% (active) |
| O=c1c2c(=NCCCN3CCCC3)cc3c(=O)n(CCCN4CCCC4)c(=O)c4c(NCCCN5CCCC5)cc(c(O)n1CCCN1CCCC1)c2c4-3 | 5.37% (active) |
| C=CCNC(=O)/C(=C/c1cccc([N+](=O)[O-])c1)NC(=O)c1ccccc1 | 98.7% |
| O=C(COc1ccc(/C=C2\Oc3ccc4ccccc4c3C2=O)cc1)c1ccc(Cl)cc1 | 100% |
| COc1ccc2c(c1)C(=Nc1cc(OC)c(OC)c(OC)c1)C(=O)N2 | 105% |
| c1ccc(Nc2ccc(Nc3nc(-c4ccccc4)nc4ccccc34)cc2)cc1 | 76.3% |
| CCOc1cc(/C=C/C(=O)C(C(=O)/C=C/c2ccc(OC(=O)CNc3nnc(C)s3)c(OCC)c2)C(=O)CNc2nnc(C)s2)ccc1OC(=O)CNc1nnc(C)s1 | 2.17% (active) |
| COc1cnc2c(c1)C(=O)c1c-2n(CCCn2ccnc2)c(=O)c2cc(F)ccc12 | 5.92% (active) |
| N#Cc1c(-c2ccccc2)cc(-c2ccccc2)n(CC(=O)O)c1=O | 57.1% |
| CCSCC1CC(O)(c2ccccc2)C(c2ccccc2)C(c2ccc(Cl)cc2)O1 (stereo not given) | -11.2% (active) |
| O=C(O)C1C(c2ccccc2)c2ccccc2C(O)C1CO (stereo not given) | 103% |
| C[C@H](C(=O)N[C@@H](Cc1ccc(-c2ccccc2)cc1)C(=O)NC1CC(C)(C)NC(C)(C)C1)c1ccc(-c2ccccc2)c(F)c1 | -49.9% (active) |
| CC(=O)N1N=C(c2ccc(C(F)(F)F)cc2)CC1c1ccc2c(c1)OCO2 (stereo not given) | 101% |
| O=C(C(=O)N1CCOCC1)c1cn(CCCn2cc(C(=O)C(=O)N3CCOCC3)c3ccccc32)c2ccccc12 | 104% |
| COc1cc(/C=N/NC(=O)c2ccc(C(F)(F)F)nc2Nc2cc(Cl)ccc2C)cc(OC)c1OC | 99.8% |
| CN1C(=O)C(C2=NN(C=O)C(c3ccc(F)cc3)C2)C(=O)N(C)C1=O (stereo not given) | 98.9% |
| COc1ccc2c3c(ccc2c1)C(=O)/C(=C\O)CC3 | 97.4% |
| CCSc1nc(-c2cccs2)n2nc(-c3ccco3)cc2n1 | 99.8% |
| COc1ccc(C2=NN(C(C)=O)C(c3c(C)nn(-c4ccccc4)c3N3CCOCC3)C2)cc1 (stereo not given) | 94.4% |

| SMILES | growth |
| --- | --- |
| COc1c(Br)cc(C(c2cc(Br)c(OC)c(Br)c2)c2ccccc2C(=O)O)cc1Br | 102% |
| O=C(Nc1ccc(Cl)cc1)Nc1nc2ccc(OC(F)(F)F)cc2o1 | 85.4% |
| COc1ccc(-c2c3c(N)nc(-c4ccncc4)nc3nc3c2c(C)nn3-c2ccccc2)cc1 | 63.2% |
| Cc1cc2c(cc1C)[n+](Cc1ccc3ccccc3n1)cn2Cc1ccc2ccccc2n1 | 6.48% (active) |
| COc1cnc2c(c1)C(=O)c1c-2n(CCCNC(C)C)c(=O)c2cc(F)ccc12 | -14.2% (active) |
| OC(c1cc(-c2cccc(Cl)c2)nc2ccccc12)C1CCCCN1 (stereo not given) | -52.6% (active) |
| CCCCCc1c(C)[nH]c(/C=C2\N=C(c3ccc[nH]3)C=C2Oc2ccc(Cl)cc2)c1C | -21.5% [100 µM] (active) |
| Nc1nc(Nc2ccccc2SSc2ccccc2Nc2nc(N)nc(C(Cl)(Cl)Cl)n2)nc(C(Cl)(Cl)Cl)n1 | 47.9% |
| Cc1cc2c(cc1C)[n+](Cc1ccc3ccccc3c1)cn2Cc1ccc2ccccc2c1 | -79% (active) |
| CN1CCN(c2nc3scc(-c4ccccc4)c3c(=O)[nH]2)CC1 | 106% |
| CCc1ccc(-c2nc(SCC(=O)NC3CCCCC3)n[nH]2)cc1 | 70% |
| O=C(/C=C/c1ccc([N+](=O)[O-])cc1)c1ccc2c3c(cccc13)CC2 | 28.7% |
| COc1cccc(/C=N\NC(=O)c2ccncc2)c1O | 58.7% |
| CCSc1nc(-c2ccco2)n2nc(-c3ccco3)cc2n1 | 97.1% |
| Nc1ccn(C2O[C@H](CO)[C@@H](O)[C@@H]2O)c(=O)n1 (stereo not given in full) | 34% |
| O=C(c1ccc(N2CCOCC2)cc1[N+](=O)[O-])N1CCOCC1 | 73.5% |
| COc1cc(/C=C/C(=O)C(C(=O)/C=C/c2ccc(OC(=O)CCNC34CC5CC(CC(C5)C3)C4)c(OC)c2)C(=O)CCNC23CC4CC(CC(C4)C2)C3)ccc1OC(=O)CCNC12CC3CC(CC(C3)C1)C2 (stereo not given) | 8.87% (active) |
| C=C1CCC2C3(C)COC(c4ccccc4)OC3CCC2(C)C1C/C=C1/C(=O)OCC1OC(C)=O (stereo not given) | 41.9% |
| CCOC(=O)CCC(=O)O[C@H]1[C@H](O[C@@H]2[C@@H](C)[C@H](O[C@H]3C[C@@](C)(OC)[C@@H](O)[C@H](C)O3)[C@@H](C)C(=O)O[C@H](CC)[C@@](C)(O)[C@H](O)[C@@H](C)C(=O)[C@H](C)C[C@@]2(C)O)O[C@H](C)C[C@@H]1N(C)C | 106% |
| CC1=C([Se]CC(OC(=O)[C@@H](CSSC(C)(C)C)NC(=O)C(C)(C)C)C(=O)NCCCCCC(=O)OCc2ccccc2)C(=O)c2ccccc2C1=O (stereo not given in full) | 8.55% (active) |
